Pol eta inh-1: qHTS for Inhibitors of Polymerase Eta. 390,000 compounds, 1.2% hits. AID 588591, 2011. DNA polymerase eta (Homo sapiens), Q9Y253. Potency, µM (series often up to 114 µM), inactives show top-dose activity change, negative = inhibition, hits mostly inhibitors. recombinant Pol eta, fluorescent DNA replication assay; further: potency means the concentration at half of the fitted maximal effect; on the % scale 0 is the no-effect control and ±100 the full control effect
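Pol eta (10 nM) was preincubated with compounds for 15 min at room temperature, after which fluorescent replication substrate (50 nM final) was added to start the reaction. Fluorescence was read kinetically at 0 and 10 min.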
FEN1 inhibitor: qHTS Assay for the Inhibitors of Human Flap endonuclease 1 (FEN1); Recombinant FEN1 flap cleavage, fluorescence, 15 min; 390,000 compounds, 0.35% hits; Potency, µM (doses to about 114 µM), inactives show top-dose activity change, negative = inhibition, usual class: inhibitors; further: potency means the concentration at half of the fitted maximal effect; on the % scale 0 is the no-effect control and ±100 the full control effect; nearly all actives have a fitted effect of over 65% in size
Target sequence (P39748 whole entry, looked up): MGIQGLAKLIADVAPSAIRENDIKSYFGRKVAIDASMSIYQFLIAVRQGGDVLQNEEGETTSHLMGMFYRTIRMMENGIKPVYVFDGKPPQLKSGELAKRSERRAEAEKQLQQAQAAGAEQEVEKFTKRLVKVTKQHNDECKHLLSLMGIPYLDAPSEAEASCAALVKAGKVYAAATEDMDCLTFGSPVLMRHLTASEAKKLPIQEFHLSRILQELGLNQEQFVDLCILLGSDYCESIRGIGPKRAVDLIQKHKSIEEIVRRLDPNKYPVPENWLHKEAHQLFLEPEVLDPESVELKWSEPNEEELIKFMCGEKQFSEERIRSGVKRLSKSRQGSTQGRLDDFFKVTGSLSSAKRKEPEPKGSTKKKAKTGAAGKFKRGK
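Potency values derive from four-parameter Hill fits of normalized qHTS data. The reaction used 10 nM FEN1 preincubated 15 min at room temperature with compound, then 50 nM DNA substrate, read at 0 and 15 min.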
POLB inh: qHTS Assay for Inhibitors of DNA Polymerase Beta | P06746 | Pol beta primer extension/strand displacement, fluorescence kinetic | Potency, µM (series often up to 114 µM), inactives show at the top dose activity change, negative = inhibition, usual class: inhibitors | 340,000 compounds, 1.3% hits | AID 485314, 2010; further: potency means the concentration at half of the fitted maximal effect; on the % scale 0 is the no-effect control and ±100 the full control effect
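Values derive from four-parameter Hill fits of normalized kinetic data: reads at 0 and 10 min following addition of 50 nM substrate to 10 nM Pol beta preincubated 15 min with compound.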
Pol kappa inh-1: qHTS for Inhibitors of Polymerase Kappa. Potency, µM (titrated, usually from 107 µM), without a hit: top-dose activity, negative = inhibition, usual class: inhibitors. AID 588579, 2011. DNA polymerase kappa (Homo sapiens), Q9UBT6. purified Pol kappa, fluorescent DNA synthesis assay, 10 min. 400,000 compounds, 0.53% hits; further: potency means the concentration at half of the fitted maximal effect; on the % scale 0 is the no-effect control and ±100 the full control effect
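Activity was followed as the change in fluorescence between reads at 0 and 10 min after starting the reaction with 50 nM substrate. Beforehand, 10 nM polymerase had been preincubated with compound for 15 min at room temperature.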
PI5P4K alpha inh: qHTS for Inhibitors of phosphatidylinositol 5-phosphate 4-kinase (PI5P4K) | Phosphatidylinositol 5-phosphate 4-kinase type-2 alpha (Homo sapiens), P48426 | PI5P4Kalpha enzyme, ADP-Glo luminescence, 60 min; active compounds read low | 330,000 compounds, 1.2% hits | max response, % | AID 652105, 2013; active means max response of -50% or lower; inconclusive means between -30% and -50%; inactive means -30% or higher; further: value at the top dose of about 77 µM; on the % scale 0 is the no-effect control and ±100 the full control effect
Target sequence (P48426 whole entry, looked up): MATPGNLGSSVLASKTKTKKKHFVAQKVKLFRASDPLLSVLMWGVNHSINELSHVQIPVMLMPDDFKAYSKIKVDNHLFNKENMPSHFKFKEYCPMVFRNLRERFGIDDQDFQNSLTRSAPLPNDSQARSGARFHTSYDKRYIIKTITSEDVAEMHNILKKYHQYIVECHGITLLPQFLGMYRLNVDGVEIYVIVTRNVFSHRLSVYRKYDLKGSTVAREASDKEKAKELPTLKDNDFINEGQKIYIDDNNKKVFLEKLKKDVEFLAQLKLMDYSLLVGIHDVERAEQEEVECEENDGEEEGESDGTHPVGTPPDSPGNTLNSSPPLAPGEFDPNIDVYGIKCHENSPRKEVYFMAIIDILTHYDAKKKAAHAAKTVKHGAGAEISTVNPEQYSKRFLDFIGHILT
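Reactions run in 0.038 M HEPES pH 7.4, 0.28 mM EGTA, 0.1% CHAPS and 5% DMSO, with PI5P4Kalpha, substrate, compound and 5 microM ATP final, one hour at room temperature. Readout is ADP-Glo luminescence.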
Pol iota inh: qHTS for Inhibitors of Polymerase Iota; DNA polymerase iota (Homo sapiens), Q9UNA4; Pol iota fluorescent replication assay, 10 min; Potency, µM (highest dose often 115 µM), for inactives: top-dose activity, negative = inhibition, actives largely listed as inhibitors; 390,000 compounds, 1% hits; AID 588590, 2011; further: potency means the concentration at half of the fitted maximal effect
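Fluorescent replication assay read twice, at 0 min and 10 min after adding 50 nM (final) substrate. Enzyme (10 nM) and compounds were first incubated 15 min at room temperature; enzyme-free buffer wells were negative controls.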
TbPGK inh: qHTS for inhibitors of Phosphogylcerate Kinase: Hit Validation Screen | TbPGK coupled GAPDH assay, Kinase-Glo luminescence | Potency, µM (titrated, usually from 57.5 µM), without a hit: top-dose activity change, negative = inhibition, hits mostly inhibitors | shares compounds with Pol kappa inh-1 | 500 compounds, 79% hits | AID 686980, 2013; further: potency means the concentration at half of the fitted maximal effect; on the % scale 0 is the no-effect control and ±100 the full control effect; nearly all actives have a fitted effect of over 65% in size
POLI cherry-pick: qHTS for Inhibitors of Polymerase Iota: Confirmatory Assay for Cherry-picked Compounds; shares compounds with Pol kappa inh-1; Pol iota primer extension, TAMRA/BHQ fluorescence; Potency, µM, actives largely listed as inhibitors; 1,500 compounds, 77% hits; AID 720496, 2013; further: potency means the concentration at half of the fitted maximal effect
GALK inh confirm: Confirmation Assay for Inhibitors of Human Galactokinase (GALK) | purified GALK, Kinase-Glo ATP depletion luminescence | AID 2015, 2009 | 150 compounds, 70% hits | Potency, µM (doses to about 115 µM), inactives show at the highest dose activity, negative = inhibition, usual class: inhibitors | shares compounds with Pol eta inh-1
GALK redox cs: Confirmatory Assay for Inhibitors of Human Galactokinase (GALK): Phenol-HRP redox assay counterscreen. shares compounds with Pol eta inh-1. Phenol red-HRP H2O2 redox cycling, absorbance 600 nm. Potency, µM (highest dose often 115 µM), inactives show at the highest dose activity change, negative = H2O2 signal, hits mostly inhibitors. 150 compounds, 40% hits
HEK293 viability: Secondary Assay for Inhibitors of Human Galactokinase (GALK): HEK-293 Cell Viability Assay; shares compounds with Pol eta inh-1; HEK-293 viability, ATP luminescence (CellTiter-Glo), 24/48 h; Potency, µM (top dose mostly 46.1 µM), for the others: at the highest dose activity change, negative = cytotoxicity, most hits filed as inhibitors; 170 compounds, 10% hits; further: potency means the concentration at half of the fitted maximal effect; on the % scale 0 is the no-effect control and ±100 the full control effect
Pol kappa inh-2: qHTS for Inhibitors of Polymerase Kappa: Confirmatory Assay for Cherry-picked Compounds; shares compounds with Pol eta inh-1; purified Pol-kappa, fluorescent strand-displacement substrate; Potency, µM, most hits filed as inhibitors; 920 compounds, 76% hits; further: potency means the concentration at half of the fitted maximal effect
Pol eta inh-2: qHTS for Inhibitors of Polymerase Eta: Confirmatory Assay for Cherry-picked Compounds | shares compounds with Pol eta inh-1 | Pol eta primer extension, TAMRA/BHQ fluorescence, 10 min | Potency, µM, actives largely listed as inhibitors | 2,600 compounds, 64% hits | AID 720502, 2013; further: potency means the concentration at half of the fitted maximal effect
* = called active by the depositor; ? = inconclusive; . = no result shown; [ ] = remark or other dose. An excerpt weighted towards active compounds, which were near 2.8% of everything screened. Unless noted, the call rests on the fitted dose curve; in most records, active means well fitted curve in the direction sought with a large enough effect; inconclusive means small, poorly fitted or top-dose-only effect, or another doubt; inactive means no such curve, though single readings can be large; an effect the other way counts as inactive or inconclusive.

SMILES | Pol eta inh-1 | FEN1 inhibitor | POLB inh | Pol kappa inh-1 | PI5P4K alpha inh | Pol iota inh | POLI cherry-pick | Pol kappa inh-2 | Pol eta inh-2 | others
O=C(O)CN1C(=O)/C(=C\c2cc([N+](=O)[O-])ccc2OCc2ccccc2Cl)SC1=S | 22µM* | -16% | 40µM* | ? | -72* | 28µM* | ? | . | ?
O=c1cc(-c2ccccc2)oc2cc(O)c(O)c(O)c12 | 3.2µM* | 35µM* | . | 20µM* | -74* | ? | ? | . | 15*
CCOC(=O)CSc1nc2c(c(=O)[nH]c(=O)n2C)n1CCc1ccccc1 | -21% | 12% | 9% | -8% | 5 | 20% | . | . | .
O=C(c1cc([N+](=O)[O-])ccc1Cl)N1CCN(Cc2ccccc2)CC1 | -2% | 5% | 0% | 4% | 2 | -2% | . | . | .
Cc1ccc(S(=O)(=O)N2[C@@H](c3ccc(Cl)cc3)C(C(=O)O)=CC[C@H]2c2ccc(C(C)C)cc2)cc1 | ? | 2% | . | -38% | -5 | -6% | 60* | 42* | 85*
Cc1nnc(NC(=O)CSCc2cc(=O)c3ccccc3[nH]2)s1 | 50µM* | -21% | ? | -1%[60.1 µM] | . | 79µM* | 67* | . | ?
COc1c(-c2ccc(O)c(O)c2)oc2cc(O)cc(O)c2c1=O | 8.9µM* | 25µM* | 4.5µM* | 14µM* | ? | ? | 42* | . | 24*
CCOc1cc(/C=C2/NC(=S)NC2=O)ccc1OCc1ccc([N+](=O)[O-])cc1 | ? | -5% | ? | -4% | -17 | ? | ? | . | .
COc1ccc(O)c(/C=N/NC(=O)c2c(C)nnn2-c2nonc2N)c1 | ? | ? | 4.5µM* | ? | -11 | ? | 75* | ? | .
CCOC(=O)C1=CN(Cc2cccc(F)c2)S(=O)(=O)N(CC)C1c1ccc(C(F)(F)F)cc1 (stereo unspecified) | -13% | -6% | . | -5% | 6 | -12% | . | . | .
N#Cc1c(-c2ccccc2)nc(SCC(=O)N2c3ccccc3Sc3ccccc32)[nH]c1=O | 40µM* | 89µM* | 25µM* | -14% | -22 | ? | 84* | . | ? | GALK inh confirm=30µM*;GALK redox cs=-4%;HEK293 viability=1%
Cc1cc(CC(=O)O)c2oc(-c3ccoc3)cc(=O)c2c1 | 8.9µM* | ? | . | 40µM* | -22 | ? | 34* | . | 7.6*
Cc1cc(C)c(Nc2cc(S(=O)(=O)O)c(N)c3c2C(=O)c2ccccc2C3=O)c(C)c1 | 18µM* | 56µM* | 20µM* | ? | -61* | ? | . | 34* | ? | TbPGK inh=29µM*
Cc1ccnc2nc(C(=O)Nc3nnc(-c4ccc(Cl)cc4)o3)nn12 | ? | -11% | ? | ? | 0 | ? | 42* | . | ?
COCc1c(CCl)cnc(C)c1O | -16% | 1% | 7% | -3% | -1 | 29% | . | . | .
CCOC(=O)C1=C(C)N=c2s/c(=C/c3ccc(OCC(=O)O)cc3)c(=O)n2C1c1ccc(OC)cc1OC (stereo unspecified) | 28µM* | ? | -5% | ? | -10 | ? | 34* | 30* | 67*
CCOC(=O)C1=C(CSc2nc3c(cc2C#N)CN(C)CC3)OC(N)=C(C#N)C1c1ccc(Cl)cc1 (stereo unspecified) | ? | -9% | 19% | ? | ? | ? | . | . | .
O=C(O)CN1C(=O)/C(=C\c2cc(Br)ccc2OCc2ccc(Cl)cc2)SC1=S | 22µM* | ? | ? | -3% | ? | -6% | ? | . | 48*
[O-][n+]1c2ccccc2[n+]([O-])c2cc(O)ccc21 | 18µM* | ? | 22µM* | ? | -54* | ? | ? | ? | ? | TbPGK inh=33µM*
CC1=NOC(=O)/C1=C\c1ccc(-c2ccc(Cl)c(C(=O)O)c2)o1 | 4.5µM* | ? | 14µM* | 35µM* | ? | 11µM* | 42* | . | 21*
Cc1ccc(NC(=O)CC(C)S(=O)(=O)c2ccc3c(c2)NC(=O)CO3)cc1Cl (stereo unspecified) | -22% | 16% | 3% | -12% | . | 32% | . | . | .
CCc1c(C)sc(NC(=O)Cc2ccccc2C)c1C(=O)N1CCOCC1 | -12% | 6% | 0% | -12% | 1 | -22% | . | . | .
O=C(/C=C/c1ccccc1)NCCc1ccccc1 | 20µM* | -7% | 25µM* | ? | ? | ? | ? | . | 67* | TbPGK inh=21µM*
